# Assay results from PubChem BioAssay (Tox21).
# Results filed as inconclusive are left out. A call without a number means that no potency is given here. Unmarked numbers belong to inactive results. The source made the active and inactive calls. Unless noted, calls follow the shape of the dose curve; as a rule, active = well fitted curve in the direction sought with a large enough effect in the repeat runs; inconclusive = weak or mixed curves; inactive = no such curve, though single readings can be large; an effect the other way counts as inactive or inconclusive.
# Tests used:
# [1] = qHTS assay to identify small molecule antagonists of the retinoid acid receptor (RAR) signaling pathway - cell viability counter screen (AID 1159551); also: nearly all actives have a fitted effect of over 35% in size; also: potency is read from the fitted curve at half-maximal effect
# In short: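 Viability of C3RL4 cells is quantified from ATP by luminescence after 6 h treatment at 37 C with compounds and 1 uM retinol.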
# [2] = qHTS assay to identify small molecule antagonists of the retinoic acid receptor (RAR) signaling pathway (AID 1159552; also: nearly all actives have a fitted effect of over 50% in size; also: potency is read from the fitted curve at half-maximal effect)
# In short: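 Cells of the C3RL4 line were seeded, incubated overnight, then dosed with compounds in DMSO followed immediately by retinol (1 uM final). Six hours later luciferase detection reagent went in; signal was measured after 30 min at RT.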
# [3] = qHTS assay to identify small molecule agonists of the RXR signaling pathway - cell viability counter screen (AID 1159529); also: nearly all actives have a fitted effect of over 50% in size; also: potency is read from the fitted curve at half-maximal effect;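 as to activity change, negative = cytotoxicity: HEK 293T cells carrying an RXR-alpha UAS beta-lactamase reporter; series mostly up to about 77 µM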
# In short: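 HEK 293T RXRa-bla cells, 2% CS-FBS; 5 h settle; cpd 16 h 37 C, 5% CO2; CellTiter-Glo 30 min RT, luminescence. Tetraoctyl ammonium bromide as positive control.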
# [4] = qHTS assay to identify small molecule agonists of the retinoic acid receptor (RAR) signaling pathway (AID 1159553); also: potency is read from the fitted curve at half-maximal effect
# In short: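 Compounds dissolved in DMSO were pinned onto C3RL4 cells seeded the previous day, and plates were held 6 hr at 37 C. RARE-driven luciferase output was then read by luminescence.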
# [5] = qHTS assay to identify small molecule antagonists of the estrogen related receptor (ERR) signaling pathway (AID 1224819; also: nearly all actives have a fitted effect of over 50% in size; also: potency is read from the fitted curve at half-maximal effect)
# In short: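 ERR reporter cells were plated at 2,000 cells/well and left 6 h at 37 C/5% CO2 before pin-tool transfer of compounds in DMSO. After 18 h at 37 C, One-Glo was added and luminescence was read 30 min later at room temperature.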
# [6] = qHTS assay to identify small molecule agonists of the estrogen related receptor (ERR) signaling pathway (AID 1224820)
# In short: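 After 6 h plating (2,000 cells/well) and 18 h compound treatment at 37 C, ERR cells were lysed with One-Glo and luminescence read after 30 min at room temperature.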
# [7] = system: estrogen-related receptor alpha (ERRalpha) with PGC-1alpha coactivator, human; assay: qHTS assay to identify small molecule antagonists of the estrogen related receptor signaling pathway with the pleiotropic PPARgamma coactivator (PGC) (AID 1224821; calls by dose curve; also: nearly all actives have a fitted effect of over 50% in size; also: potency is read from the fitted curve at half-maximal effect)
# In short: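 Luminescence from One-Glo luciferase reagent (30 min, room temperature) measured after 18 h compound treatment at 37 °C. Cells carry the PGC/ERR reporter and were seeded 6 h prior to dosing.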
# [8] = qHTS assay to identify small molecule agonists of the estrogen related receptor signaling pathway with the pleiotropic PPARgamma coactivator (PGC) (AID 1224823)
# In short: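 Luminescence from One-Glo reagent (30 min, room temperature) was read after 18 h compound treatment at 37 C of PGC/ERR cells plated 6 h beforehand; compounds delivered in DMSO by pin tool.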
# [9] = qHTS assay to identify small molecule antagonists of the estrogen related receptor (ERR) signaling pathway - cell viability counter screen (AID 1224818);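 also: series mostly up to about 46 µM; viability measured after 17.5 h of compound exposure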
# In short: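 Cytotoxicity check run alongside the ERR antagonist screen: cells exposed to test compounds 17.5 h at 37 C, viability taken as CellTiter-Fluor fluorescence intensity.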
# [10] = qHTS assay to identify small molecule antagonists of the estrogen related receptor signaling pathway with the pleiotropic PPARgamma coactivator (PGC) cell viability counter screen (AID 1224822;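 also: series mostly up to about 46 µM; viability read after 17.5 h compound exposure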)
# In short: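 Viable cell signal (CellTiter-Fluor, 30 min, 37 C/5% CO2) was measured in PGC/ERR cells after a 17.5 h compound incubation.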
structure (smiles),measurement,setting,value
CC(C)COC(=O)c1ccc(O)cc1,Potency,[1],inactive
same,Potency,[2],inactive
COC(CC(C)CCCC(C)(C)O)OC (stereo not given),Potency,[1],inactive
same,Potency,[2],inactive
COc1ccc(C(=O)NCc2ccc(OCCN(C)C)cc2)cc1OC,Potency,[1],inactive
CCCCCCCCCCCC(=O)OCC(O)CO (stereo not given),Potency,[1],inactive
same,Potency,[2],inactive
O[C@@H](CNC[C@H](O)[C@H]1CCc2cc(F)ccc2O1)[C@@H]1CCc2cc(F)ccc2O1,Potency,[3],19 µM (active)
same,Potency,[2],29.8 µM (active)
C[C@@H]1C[C@H]2[C@@H]3CCC4=CC(=O)C=C[C@]4(C)[C@@]3(F)[C@@H](O)C[C@]2(C)[C@@]1(O)C(=O)COP(=O)(O)O,Potency,[1],inactive
[Cl][Nd]([Cl])[Cl],Potency,[3],inactive
same,Potency,[1],inactive
same,Potency,[4],inactive
CCCCCCCC(=O)Oc1c(Br)cc(C#N)cc1Br,Potency,[1],inactive
CC(C)(O)c1coc(S(=O)(=O)NC(=O)Nc2c3c(cc4c2CCC4)CCC3)c1,Potency,[1],inactive
same,Potency,[2],inactive
CC(=O)OCC(=O)[C@@]1(OC(C)=O)[C@@H](C)C[C@H]2[C@@H]3C[C@H](F)C4=CC(=O)C=C[C@]4(C)[C@@]3(F)[C@@H](O)C[C@@]21C,Potency,[1],inactive
same,Potency,[2],inactive
CCN(CC)CC(=O)Nc1c(C)cccc1C(=O)OC,Potency,[1],inactive
COC(=O)C1=C(C)NC(C)=C(C(=O)OC(C)(C)CN(C)CCC(c2ccccc2)c2ccccc2)C1c1cccc([N+](=O)[O-])c1 (stereo not given),Potency,[3],inactive
same,Potency,[1],inactive
same,Potency,[5],19.6 µM (active)
same,outcome,[6],inactive
same,Potency,[7],13.9 µM (active)
same,outcome,[8],inactive
COc1ccc(/C=C/C(=O)c2ccc(OC)cc2OC)cc1,Potency,[1],inactive
same,Potency,[2],inactive
C/C(C=O)=C\c1ccccc1,Potency,[3],inactive
same,Potency,[1],inactive
same,Potency,[4],inactive
O=C(O)CCCc1c[nH]c2ccccc12,Potency,[1],inactive
CNCc1ccc(NC(=O)c2c[nH]c3c2C(=O)CCC3)cc1,Potency,[1],inactive
same,Potency,[2],inactive
CCCCCCCCCCCCCCCCCC(=O)OCC(CC)CCCC (stereo not given),Potency,[1],inactive
same,Potency,[2],inactive
CCN(Cc1cccc(S(=O)(=O)O)c1)c1ccc(C(=C2C=CC(=[N+](CC)Cc3cccc(S(=O)(=O)O)c3)C=C2)c2ccc(O)cc2S(=O)(=O)[O-])cc1,Potency,[1],14.8 µM (active)
same,Potency,[2],9.32 µM (active)
CN=C(N)NC(=O)Nc1c(C)cccc1C,Potency,[1],inactive
NC(=O)CCCCC(N)=O,Potency,[1],inactive
Cc1ccc(Nc2c(F)cccc2Cl)c(CC(=O)O)c1,Potency,[1],inactive
Cc1cc(CCCOc2c(C)cc(-c3noc(C(F)(F)F)n3)cc2C)on1,Potency,[3],inactive
same,Potency,[2],inactive
same,Potency,[4],inactive
CC(=O)N[C@@H](Cc1ccc(O)cc1)C(=O)O,Potency,[1],inactive
same,Potency,[2],inactive
CC(C)C(O)C(C)(C)CO (stereo not given),Potency,[3],inactive
same,Potency,[2],5.01 µM (active)
same,Potency,[4],inactive
CC[C@H]1OC(=O)[C@H](C)[C@@H](O[C@H]2C[C@@](C)(OC)[C@@H](O)[C@H](C)O2)[C@H](C)[C@@H](O[C@@H]2O[C@H](C)C[C@H](N(C)C)[C@H]2O)[C@](C)(O)C[C@@H](C)CN(C)[C@H](C)[C@@H](O)[C@]1(C)O,Potency,[1],inactive
Nc1ccc(NC(=O)c2ccc(N)cc2)cc1,Potency,[1],inactive
same,Potency,[2],inactive
Cc1oc(=O)oc1COC(=O)[C@@H]1N2C(=O)[C@@H](NC(=O)[C@H](N)c3ccccc3)[C@H]2SC1(C)C,Potency,[1],inactive
c1ccc(CCCc2ccncc2)cc1,Potency,[1],inactive
same,Potency,[2],inactive
SCCc1cnccn1,Potency,[1],inactive
COc1ccc(-c2cc(C(F)F)nn2-c2ccc(S(N)(=O)=O)cc2)cc1F,Potency,[3],inactive
same,Potency,[4],inactive
OCC(CO)n1cnc(-c2ccc(F)cc2)c1-c1ccnc(Oc2ccccc2)n1,Potency,[1],inactive
O=NN(CCCl)C(=O)NCCCl,Potency,[3],inactive
same,Potency,[1],inactive
same,outcome,[9],inactive
same,Potency,[5],inactive
same,outcome,[6],inactive
same,Potency,[7],inactive
same,outcome,[10],inactive
same,outcome,[8],inactive
CCCCC[C@H](O)/C=C/[C@H]1[C@H](O)CC(=O)[C@@H]1C/C=C\CCCC(=O)O,Potency,[3],inactive
same,Potency,[1],inactive
same,Potency,[4],inactive
CC12CC3CC(C)(C1)CC(N)(C3)C2,Potency,[3],inactive
same,Potency,[1],inactive
same,Potency,[4],inactive
same,outcome,[9],inactive
same,Potency,[5],inactive
same,outcome,[6],inactive
same,Potency,[7],inactive
same,outcome,[10],inactive
same,outcome,[8],inactive
CC(=O)C(C)=O,Potency,[3],inactive
same,Potency,[1],inactive
same,outcome,[9],inactive
same,outcome,[10],inactive
C=CC(=O)O,Potency,[1],inactive
same,Potency,[2],inactive
same,Potency,[4],inactive
CNC1CCCN(c2c(F)cc3c(=O)c(C(=O)O)cn(C4CC4)c3c2OC)C1 (stereo not given),Potency,[1],inactive
same,Potency,[2],inactive
same,Potency,[4],inactive
CC(=O)OCCC1CCCCC1,Potency,[1],inactive
same,Potency,[2],inactive
NC(=O)c1ccccc1[N+](=O)[O-],Potency,[1],inactive
same,Potency,[2],inactive
same,Potency,[4],inactive
Cc1cc([N+](=O)[O-])ccc1N,Potency,[1],inactive
same,Potency,[2],inactive
same,Potency,[4],inactive
CC(CCc1ccc(O)cc1)NCCc1ccc(O)c(O)c1 (stereo not given),Potency,[1],inactive
same,outcome,[9],inactive
same,Potency,[5],inactive
same,outcome,[6],inactive
same,Potency,[7],inactive
same,outcome,[10],inactive
same,outcome,[8],inactive
CCCCCCCC/C=C\CCCCCCCC(=O)OCCO,Potency,[1],inactive
same,Potency,[4],inactive
O=C(O)CCS,Potency,[1],inactive
same,Potency,[2],inactive
same,Potency,[4],inactive
CCCOC(=O)c1c(Cl)c(Cl)c(Cl)c(Cl)c1C(=O)OCCC,Potency,[1],inactive
same,Potency,[2],inactive
same,Potency,[4],inactive
CCOc1ncc(F)c(=O)[nH]1,Potency,[1],inactive
same,Potency,[2],inactive
same,Potency,[4],inactive
COc1cc(NS(=O)(=O)c2ccc(N)cc2)nc(C)n1,Potency,[1],inactive
same,Potency,[2],inactive
same,Potency,[4],inactive
O=[N+]([O-])c1ccc2ncccc2c1,Potency,[1],inactive
same,Potency,[4],inactive
CC(C)OC(=O)c1ccccc1C(=O)OC(C)C,Potency,[1],inactive
same,Potency,[2],inactive
same,Potency,[4],inactive
CCCCCCC(O)CCCCCCCCCCC(=O)OC (stereo not given),Potency,[1],inactive
same,Potency,[2],inactive
same,Potency,[4],inactive
CCCCCCCCCCCCCOC(=O)CCSCCC(=O)OCCCCCCCCCCCCC,"activity change, negative = cytotoxicity",[1],3.2% [at 19 µM]
same,"activity, negative = inhibition",[2],-11.1% [at 19 µM]
same,Potency,[4],inactive
CCN(CC)c1ccc(C(=C2C=CC(=[N+](CC)CC)C=C2)c2ccc(S(=O)(=O)O)cc2S(=O)(=O)[O-])cc1,Potency,[1],15.4 µM (active)
same,Potency,[2],24.3 µM (active)
Nc1ccc(N=Nc2ccc(N)cc2)cc1,Potency,[1],inactive
same,Potency,[2],inactive
same,Potency,[4],0.863 µM (active)
C[C@@H]1[C@H](O)[C@@H](C)/C=C/C=C\C=C\C=C\C=C\C=C\C=C\[C@H](O[C@@H]2O[C@H](C)[C@@H](O)[C@H](N)[C@@H]2O)C[C@@H]2O[C@](O)(C[C@@H](O)C[C@@H](O)[C@H](O)CC[C@@H](O)C[C@@H](O)CC(=O)O[C@H]1C)C[C@H](O)[C@H]2C(=O)O (stereo in doubt),Potency,[1],inactive
same,Potency,[2],inactive
